Measurements as given in PubChem BioAssay AID1159580 (chemical genetic matrix, 2015).
Several values for one entry are separate records, joined by “and”; a condition that tells them apart may be missing. Identical values can stand only once. Hit rate of the full screen: of about 5,500 compounds, about 2,000 (36%) were called active. Inconclusive results (about 18%) are left out. Rule as the data show it: active = normalized growth mostly below about 0.91 (no sharp cut-off); inconclusive = no clear call, values can overlap the other calls; inactive = mostly above about 0.92. Some of the results follow.

Assay: chemical genetic growth profiling, strain panel (AID 1159580);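 also: tested at 20 µM; growth read once vehicle control cultures reached saturation at 30 °C; 1 = growth at the plate median or of vehicle wells; lower values mean less growth of the strain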
Conditions: S. cerevisiae deletion strains, growth OD

Measured: normalized growth

NC(=NCCCCCCN=C(N)N=C(N)Nc1ccc(Cl)cc1)N=C(N)Nc1ccc(Cl)cc1
active: locus YAL013W, strain DEP1, hits give low values 0.056 | locus YAL021C, strain ccr4, hits give low values 0.0662 | locus YAL026C, strain drs2, hits give low values 0.0626 | locus YAL030W, strain snc1, hits give low values 0.0546 | locus YBL061C, strain skt5, hits give low values 0.058 | locus YBR009C, strain hhf1, hits give low values 0.0582 | locus YBR021W, strain FUR4, hits give low values 0.0878 | locus YBR023C, strain chs3, hits give low values 0.0607 | locus YBR171W, strain sec66, hits give low values 0.0764 | locus YBR229C, strain ROT2, hits give low values 0.0485 | locus YBR231C, strain swc5, hits give low values 0.0617 | locus YBR279W, strain paf1, hits give low values 0.057 | locus YCL011C, strain gbp2, hits give low values 0.0584 | locus YCL016C, strain dcc1, hits give low values 0.0623 | locus YCL029C, strain bik1, hits give low values 0.0646 | locus YCL061C, strain MRC1, hits give low values 0.064 | locus YCL069W, strain vba3, hits give low values 0.0598 | locus YCR088W, strain abp1, hits give low values 0.0598 | locus YDL005C, strain med2, hits give low values 0.0712 | locus YDL035C, strain GPR1, hits give low values 0.0531 | locus YDL040C, strain nat1, hits give low values 0.0593 | locus YDL074C, strain BRE1, hits give low values 0.0847 | locus YDL101C, strain DUN1, hits give low values 0.0564 | locus YDL134C, strain PPH21, hits give low values 0.049 | locus YDL185W, strain tfp1, hits give low values 0.0606 | locus YDL192W, strain arf1, hits give low values 0.0624 | locus YDR001C, strain nth1, hits give low values 0.0588 | locus YDR069C, strain doa4, hits give low values 0.0603 | locus YDR101C, strain arx1, hits give low values 0.0584 | locus YDR137W, strain rgp1, hits give low values 0.0872 | locus YDR150W, strain NUM1, hits give low values 0.0563 | locus YDR159W, strain sac3, hits give low values 0.0896 | locus YDR162C, strain NBP2, hits give low values 0.0503 | locus YDR195W, strain ref2 0.121 | locus YDR297W, strain sur2, hits give low values 0.0547 | locus YDR318W, strain mcm21, hits give low values 0.0658 | locus YDR334W, strain swr1, hits give low values 0.0626 | locus YDR335W, strain msn5, hits give low values 0.0581 | locus YDR388W, hits give low values 0.0574 | locus YDR392W, strain spt3, hits give low values 0.0798 | locus YDR502C, strain sam2, hits give low values 0.0629 | locus YEL003W, strain gim4, hits give low values 0.0531 | locus YEL037C, strain rad23, hits give low values 0.0554 | locus YEL061C, strain CIN8 (second series), hits give low values 0.0594 | locus YEL061C, strain CIN8, hits give low values 0.0488 | locus YER015W, strain faa2, hits give low values 0.0825 | locus YER016W, strain bim1, hits give low values 0.058 | locus YER110C, hits give low values 0.0744 | locus YER111C, strain swi4, hits give low values 0.0705 | locus YER155C, strain BEM2 (second series), hits give low values 0.087 | locus YER155C, strain BEM2, hits give low values 0.0622 | locus YER167W, strain BCK2, hits give low values 0.0527 | locus YFR010W, strain ubp6, hits give low values 0.0674 | locus YGL078C, strain dbp3, hits give low values 0.65 | locus YGL086W, strain mad1, hits give low values 0.0564 | locus YGL167C, strain pmr1, hits give low values 0.0727 | locus YGL173C, strain kem1, hits give low values 0.0668 | locus YGL227W, strain vid30, hits give low values 0.0612 | locus YGL240W, strain doc1, hits give low values 0.0747 | locus YGL248W, strain PDE1, hits give low values 0.0464 | locus YGL253W, strain hxk2, hits give low values 0.0538 | locus YGR078C, strain PAC10, hits give low values 0.0508 | locus YGR135W, strain pre9, hits give low values 0.0694 | locus YGR229C, strain SMI1, hits give low values 0.0582 | locus YGR252W, strain gcn5, hits give low values 0.146 | locus YHR013C, strain ard1, hits give low values 0.103 | locus YHR027C, strain rpn1, hits give low values 0.058 | locus YHR030C, strain SLT2, hits give low values 0.051 and 0.102 | locus YHR079C, strain IRE1 (second series), hits give low values 0.0602 | locus YHR079C, strain IRE1, hits give low values 0.112 | locus YHR094C, strain hxt1, hits give low values 0.0587 | locus YHR129C, strain ARP1, hits give low values 0.0541 | locus YHR142W, strain chs7, hits give low values 0.0756 | locus YHR200W, strain rpn10, hits give low values 0.0614 | locus YIL066C, strain RNR3, hits give low values 0.0507 | locus YIL073C, strain SPO22, hits give low values 0.128 | locus YIL125W, strain kgd1, hits give low values 0.898 | locus YIR030C, strain dcg1, hits give low values 0.0593 | locus YJL092W, strain hpr5, hits give low values 0.0573 | locus YJL095W, strain BCK1 (second series), hits give low values 0.0565 | locus YJL095W, strain BCK1, hits give low values 0.0587 and 0.0988 | locus YJL115W, strain asf1, hits give low values 0.0702 | locus YJL129C, strain trk1, hits give low values 0.0784 | locus YJL134W, strain LCB3, hits give low values 0.0499 | locus YJL154C, strain vps35, hits give low values 0.0596 | locus YJL164C, strain tpk1, hits give low values 0.0644 | locus YJL166W, strain qcr8, hits give low values 0.0585 | locus YJL168C, strain set2, hits give low values 0.059 | locus YJL187C, strain SWE1 (second series), hits give low values 0.0495 | locus YJR043C, strain POL32, hits give low values 0.0601 | locus YJR066W, strain TOR1, hits give low values 0.00766
